Granule exo inh: lytic granule exocytosis inhibition. TALL-104 LAMP-1 surface exposure, flow cytometry; cells stimulated with thapsigargin and PMA. inhibition, % at 10 µM. 0.66% of 360,000 active;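 active means inhibition above about 55%, limit read from the data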
GC-B act: GC-B (human) receptor activation. P20594. 0.11% of 370,000 active. activation, % at 10 µM. HEK293-GC-B cells, CNP EC30, cGMP TR-FRET; 0% at EC30 CNP, 100% saturating CNP;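 active means activation at 10 µM reaching about 35% in either raw or pattern-adjusted values, limit read from the data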
GC-A act: GC-A (human) enzyme activation; HEK293 GC-A cells, cGMP TR-FRET, EC30 ANP; 0% at EC30 ANP, 100% saturating ANP; activation, % at 10 µM; 0.14% of 370,000 active; AID 1671463; in the data active means activation above about 40%
Myeloid diff 2: myeloid differentiation induction; AID 624256; 1% of 360,000 active; ER-HoxA9 myeloid progenitors, lysozyme-GFP differentiation, flow cytometry; calls only at 10 µM;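 active means normalized GFP-positive differentiation at or above the plate's own cutoff, the solvent-only control mean plus 3 SD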;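 further: cells exposed to compound for four days before flow analysis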
* = called active by the depositor; i = inactive; ? = inconclusive; . = no result given; + = active, no number. This is a sample that favours compounds with a hit; in the whole collection about 1.8% have one here.

SMILES	Granule exo inh	GC-B act	GC-A act	Myeloid diff 2
CCCCc1ccc(NC(=S)N2CCC(O)CC2)cc1	0	1	1	+
CCCCn1c(N)c(N(CCOC)C(=O)CC2CCCCC2)c(=O)[nH]c1=O	0	0	1	i
CCN1CCSc2ccc(C(=O)NCc3cccc(Br)c3)cc21	2	-1	2	i
NC1=NC2(CCCCC2)N(c2ccc(F)cc2)C(N)=N1	-2	2	3	i
CN(C(=O)[C@@H](C1CC1)[C@@H](O)c1ccc(Cl)cc1)c1ccccc1	.	3	-5	.
CC(=O)c1sc2nc(-c3cccs3)cc(C(F)(F)F)c2c1N	30	3	13	+
COC(=O)CCCc1nc2ccccc2s1	-1	6	-2	i
C1=C2C[N+]3(CCCC3)CC2Cc2ccc3ccccc3c21 (centres undefined)	-6	2	1	+
O=C(Nc1ccccc1)OCCc1ccccc1	-5	.	.	i
Clc1ccc(CSc2ccc(-c3cccnc3)nn2)cc1	-1	-3	0	+
CCOP(=O)(OCC)/C(=N/OC(=O)c1ccc(OC)cc1)C(N)=O	70*	9	11	i
O=C(C1CCC(=O)N(C2CCCC2)C1)N1CCN(c2ccc(Cl)cc2)CC1 (centres undefined)	-1	-3	8	i
Clc1ccc(/C=C/c2nc3ccccc3[nH]2)cc1	2	-1	4	i
N#C/C(=C/c1ccc(O)c(O)c1)c1nc2ccccc2[nH]1	-1	-7	-3	+
Cc1ccc(C)c(S(=O)(=O)N2CCCCC2CCNC(=O)C(=O)NCc2cccnc2)c1 (centres undefined)	-5	5	-1	i
CCCC1NC(=O)c2cccnc2-n2c1nc1cc(C)cc(C)c1c2=O (centres undefined)	-4	-1	-2	i
Cc1ccc2nc(C3CCCCC3)c(Cc3ccsc3)n2c1	1	-2	-10	i
CC(Nc1nc(-c2ccccc2)nc2ccccc12)c1ccccc1 (centres undefined)	2	-2	5	i
CC(C)(C)N(Cc1cn(Cc2ccccc2)nn1)S(=O)(=O)c1ccc(N2CCCC2)cc1Br	.	2	0	.
COc1ccc(-c2c(C#Cc3ccsc3)c3cc(-c4ccc5[nH]ccc5c4)ccc3n2C)cc1	3	1	1	+
O=C1/C(=C/c2ccncc2)SC(=S)N1Nc1ccccc1	61*	1	-1	i
Cc1nn(-c2ccc(Cl)cc2)c(Cl)c1/C=C(\C#N)C(N)=O	-3	5	49*	i
Cc1coc(NC(=O)CSc2nc(-c3ccc(Cl)cc3)cc(C(F)(F)F)c2C#N)n1	-2	-16	-24	+
N#CC1=C(N)Oc2cc(O)ccc2C1c1ccccc1 (centres undefined)	1	0	57*	i
CC1=NOC(=O)/C1=C\c1ccc(-c2ccc(Br)cc2)o1	33	-5	34	i
SMILES	Granule exo inh	GC-B act	GC-A act	Myeloid diff 2
CN(Cc1ccccc1)C(=O)c1cnc(Cc2c[nH]c3ccccc23)c(I)c1	0	-6	-6	i
COc1ccc2cc(C#N)c(NC(C)C)nc2c1	-2	-8	-1	i
COc1ccc(C(c2nnnn2C(C)(C)C)N2CCN(c3nc4ccccc4s3)CC2)cc1OC (centres undefined)	2	9	2	i
COc1cccc(CN2CCN(CCc3ccccc3)C(CCO)C2)c1OC (centres undefined)	11	2	1	+
CCOC(=O)N1CCC2(CC1)C(C(=O)C13CC4CC(CC(C4)C1)C3)C2(C#N)C#N (centres undefined)	71*	5	0	i
CSc1ccccc1C(=O)OCC(=O)NC1CC1	-6	4	4	i
COc1cccc(/C=C/C(=O)OCC(=O)c2ccc(Br)cc2)c1	-8	4	3	i
CCOC(=O)Cc1cc(=O)n2[nH]c(C)c(-c3ccc(Cl)cc3)c2n1	-2	45*	44*	i
N#Cc1c(NC(=O)c2ccccc2Cl)n(Cc2ccccc2)c2nc3ccccc3nc12	104*	10	1	+
CS(=O)(=O)Nc1cccc(NC(=O)C2Cc3c(-c4cccc(F)c4)ccnc3O2)c1 (centres undefined)	8	2	-4	+
O=C(OCc1cccc(Cl)c1)c1cc(S(=O)(=O)N2CCCCC2)ccc1N1CCOCC1	8	3	4	+
COC(=O)c1c(C)[nH]c(C(=O)/C=C/c2ccccc2)c1C	-4	-3	-2	+
O=C1CCC[C@@H]2[C@H](Cc3ccccc3)[C@@H](O)C[C@@H]3CCN1[C@@H]32	0	-2	2	i
Oc1ccc(C[C@@H]2CNCCN2CCc2cc(C(F)(F)F)cc(C(F)(F)F)c2)cc1	9	12	9	+
N#Cc1cccc(NC(=O)CSc2ccc3c4c(cccc24)C(=O)c2ccccc2-3)c1	4	5	16	+
COC(=O)[C@]12C[C@H](CC(=O)N3CCN(C(=O)c4ccco4)CC3)C(=O)N(CCc3ccc(OC)c(OC)c3)C1=C[C@H](C(C)C)O[C@@H]2C1CC1	.	4	-1	.
CCOC(=O)CC(=O)CSc1ccc2nnc(-c3ccc(C)cc3)n2n1	-2	4	5	+
CC1(C)CC(=O)C(C=Nc2cc(C(=O)c3ccccc3)ccc2N)=C(O)C1	-2	-6	6	+
Cc1sc2nc(CSCC(=O)Nc3ccccc3C#N)[nH]c(=O)c2c1C	2	-4	-4	+
COc1cccc(NC(=O)C2CCCN2C(=O)Nc2cccc3c2OCO3)c1 (centres undefined)	.	-5	-5	.
CC(=O)N1c2ccccc2N(Cc2ccc(C)cc2C)C(=O)C1(C)C	-2	-6	-13	+
Cc1ccc(NC(=S)N(CCCN2CCCC2)Cc2cccn2Cc2ccc(Cl)cc2)cc1C	81*	-13	-24	i
O=C(Nc1ccc2nc(-c3cccs3)[nH]c2c1)c1ccco1	-1	11	8	+
CN(C)CCCNC(=O)/C(=C/c1ccc(-c2ccc([N+](=O)[O-])cc2)o1)NC(=O)c1ccccc1	10	-8	1	+
COc1ccc(C(C(=O)NC(C)(C)C)N(CCC(C)C)C(=O)CCC(=O)Nc2cc(C)on2)cc1 (centres undefined)	2	-6	-14	+
COc1ccc(/C=N/Nc2cc(C)nc3c(C)cccc23)cc1	45	0	-9	?
COC(=O)c1cc(-c2ccc(F)cc2OCc2ccccc2)c(=O)n2c1CCC2	.	3	-2	.

Screens as filed in PubChem.
